Measured values as given in PubChem BioAssay (EPA / NIEHS).
Results filed as inconclusive are left out. Activity calls are given as the source filed them. The calls were made as follows, unless noted: active = hit-call score of the fitted dose curve at least 0.9, where 1 is the maximum; inconclusive = response in the unintended direction; inactive = score below 0.9.

Columns and labels:
IYD (gene 389434) = experiment: CCTE_GLTED_hIYD: CCTE's human Iodotyrosine Deiodinase (xIYD) Inhibition Assay, Great Lakes Toxicology and Ecology Division (GLTED) Lab (AID 2284317);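 also: cell-free human IYD enzyme made in baculovirus insect cells; iodide freed from monoiodotyrosine measured by cerium arsenite color change at 420 nm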
In short: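 First, recombinant human IYD (baculovirus-insect cells), MIT and chemical incubated 3 h. Next, iodide isolated on Dowex. Finally, Sandell-Kolthoff rate read at 420 nm, with platewise normalization to MNT and solvent controls.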

[1] = IUF_NPC2c_oligodendrocyte_migration_120hr: Leibniz Research Institute for Environmental Medicine (IUF) 120-hour Neural Progenitor Cell Migration Assay for Oligodendrocyte Migration (NPC2c) (AID 2284297; active = hit-call score of the fitted dose curve at least 0.9, where 1 is the maximum; inactive = score below 0.9)
In short: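 Read-out is the mean distance of O4-positive oligodendrocytes from the sphere core edge at 120 h, normalized to radial glia migration and fitted in the gain direction against DMSO. Spheres of primary human neural progenitors differentiated on laminin under continuous compound exposure.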

[2] = IUF_NPC2a_radial_glia_migration_120hr: Leibniz Research Institute for Environmental Medicine (IUF) 120-hour Neural Progenitor Cell Migration Assay for Radial Glia Migration (NPC2a) (AID 2284298; active = hit-call score of the fitted dose curve at least 0.9, where 1 is the maximum; inactive = score below 0.9)
In short: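 Readout: distance in um from sphere core edge to migration-area edge, derived from Hoechst nuclei density with a threshold-defined polynomial boundary. Spheres: hNPC, GW 16-19, 0.3 mm, on PDL/laminin; exposure 5 days; DMSO is baseline.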

[3] = IUF_NPC2a_radial_glia_migration_72hr: Leibniz Research Institute for Environmental Medicine (IUF) 72-hour Neural Progenitor Cell Migration Assay for Radial Glia Migration (NPC2a) (AID 2284299; active = hit-call score of the fitted dose curve at least 0.9, where 1 is the maximum; inactive = score below 0.9)
In short: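 Migration out of plated human neural progenitor spheres is scored at 72 h as the distance in um from the sphere core edge to the edge of the migration area. Values are the mean of four manual measurements per well, normalised to DMSO.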

[4] = IUF_NPC2b_neuronal_migration_120hr: Leibniz Research Institute for Environmental Medicine (IUF) 120-hour Neural Progenitor Cell Migration Assay for Neuron Migration (NPC2b) (AID 2284300; active = hit-call score of the fitted dose curve at least 0.9, where 1 is the maximum; inactive = score below 0.9)
In short: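 Read-out is mean distance from sphere edge to each TUBB3-positive neuron at 120 h, expressed relative to radial glia migration distance and to DMSO baseline. Single 0.3 mm human NPC spheres differentiated on laminin under continuous compound exposure.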

[5] = IUF_NPC3_neuronal_differentiation_120hr: Leibniz Research Institute for Environmental Medicine (IUF) 120-hour Neuronal Differentiation Assay (NPC3) (AID 2284301; active = hit-call score of the fitted dose curve at least 0.9, where 1 is the maximum; inactive = score below 0.9)
In short: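 Human fetal (GW 16-19) neural progenitor spheres (0.3 mm) plated on poly-D-lysine/laminin in N2 differentiation medium, exposed 120 h at 37C with half-medium renewal day 3; 7 concentrations. TUBB3+ cells as % of Hoechst nuclei, CNN-identified; DMSO baseline.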

[6] = IUF_NPC4_neurite_length_120hr: Leibniz Research Institute for Environmental Medicine (IUF) 120-hour Neuronal Morphology Assay for Neurite Length (NPC4) (AID 2284302; active = hit-call score of the fitted dose curve at least 0.9, where 1 is the maximum; inactive = score below 0.9)
In short: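 Human fetal neural progenitor spheres (0.3 mm) plated on poly-D-lysine/laminin in N2 differentiation medium, exposed from day 0 for 120 h with half-medium refresh at day 3, 37C. Mean neurite length (um) of TUBB3-positive neurons from skeletonized immunostaining images; DMSO ≤0.1%.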

[7] = IUF_NPC5_oligodendrocyte_differentiation_120hr: Leibniz Research Institute for Environmental Medicine (IUF) 120-hour Oligodendrocyte Differentiation Assay (NPC5) (AID 2284304);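 also: primary human fetal neural progenitor spheres plated to migrate and differentiate; share of O4-positive cells among Hoechst nuclei found by CNN image analysis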
In short: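 Oligodendrocyte differentiation was scored after 120 h as the O4-positive share of Hoechst-stained nuclei across the neurosphere migration area, using a trained convolutional neural network on high-content fluorescence images. Human fetal neural progenitor spheres were dosed from day 0, normalised to DMSO.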

[8] = IUF_NPC4_neurite_area_120hr: Leibniz Research Institute for Environmental Medicine (IUF) 120-hour Neuronal Morphology Assay for Neurite Area (NPC4) (AID 2284305)
In short: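 Human fetal neural progenitor spheres (0.3 mm) plated on poly-D-lysine/laminin in N2 differentiation medium, exposed 120 h (7 concentrations, DMSO ≤0.1%, half-medium refresh day 3). Fixed, TUBB3 immunostained; mean neurite area per neuron by Omnisphero skeletonization.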

[9] = IUF_NPC2-5_cytotoxicity_72hr: Cytotoxicity Assessment at 72 hours in the Leibniz Research Institute for Environmental Medicine (IUF) Neural Progenitor Cell Migration and Differentiation Assay for Cytotoxicity (NPC2-5) (AID 2284306);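 also: LDH release into supernatant measured by resorufin fluorescence marking membrane damage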
In short: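 Human fetal primary neural progenitor spheres (0.3 mm) plated on poly-D-lysine/laminin in N2 differentiation medium, exposed from day 0 at 37C. LDH-dependent resazurin-to-resorufin fluorescence in supernatant at 72 h; 7 concentrations, DMSO at most 0.1%.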

[10] = IUF_NPC2-5_cytotoxicity_120hr: Cytotoxicity Assessment at 120 hours in the Leibniz Research Institute for Environmental Medicine (IUF) Neural Progenitor Cell Migration and Differentiation Assay (NPC2-5) (AID 2284307);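 as to AC50: LDH released into supernatant as membrane damage marker via resorufin fluorescence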
In short: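 Sphere plating starts differentiation and exposure together at day 0. Compound solution is half-replaced on day 3. At 120 h, medium supernatant is taken for an LDH membrane-integrity read based on resazurin reduction to resorufin fluorescence.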

[11] = IUF_NPC2-5_cell_number_120hr: Cell Number Assessment at 120 hours in the Leibniz Research Institute for Environmental Medicine (IUF) Neural Progenitor Cell Migration and Differentiation Assay (NPC2-5) (AID 2284308; active = hit-call score of the fitted dose curve at least 0.9, where 1 is the maximum; inactive = score below 0.9;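 also: count of Hoechst-stained nuclei in migration zone around plated human neural progenitor spheres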)
In short: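 hNPC spheres, one per well, PDL/laminin, N2 medium, 37C, 5% CO2. Dosing day 0 → half-medium change with fresh compound day 3 → fix 120 h. Readout: Hoechst+ nuclei count, migration area; 7 concentrations plus solvent control.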

[12] = VALA_TUBHUV_Agonist_CellCount: Viability Assessment in the VALA Sciences human Umbilical Vein Endothelial Tubule Formation (TUBHUV) Agonism Assay (AID 2284309)
In short: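 HUVEC co-cultured 1:3 with HDF for 3 days in 10 ng/ml VEGF, then compounds added in VEGF medium for a further 3 days (72 h). Nuclear-stain/CD31 imaging cell count. Positive-direction fit versus 0.1% DMSO vehicle.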

[13] = VALA_TUBHUV_Antagonist_CellCount: Viability Assessment in the VALA Sciences human Umbilical Vein Endothelial Tubule Formation (TUBHUV) Antagonism Assay (AID 2284310)
In short: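 HUVEC co-cultured with HDF (1:3) 3 days in 10 ng/ml VEGF, then 3 days with compounds in VEGF medium. Fixed, nuclear stain and CD31 immunofluorescence, imaged; cell counts fitted versus 0.1% DMSO, loss of signal read as lower viability.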

[14] = VALA_TUBIPS_Agonist_TubuleLength: VALA Sciences human iPS-derived Endothelial Tubule Formation (TUBIPS) Agonism Assay (AID 2284311)
In short: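 Human iPS-derived endothelial cells were exposed to compound for 72 h. Tubule formation was imaged by high-content fluorescence and scored as gain of signal relative to DMSO vehicle (agonist mode).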

[15] = IUF_NPC2-5_viability_120hr: Viability Assessment at 120 hours in the Leibniz Research Institute for Environmental Medicine (IUF) Neural Progenitor Cell Migration and Differentiation Assay (NPC2-5) (AID 2284312; active = hit-call score of the fitted dose curve at least 0.9, where 1 is the maximum; inactive = score below 0.9)
In short: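 Human fetal neural progenitor spheres (0.3 mm) plated on poly-D-lysine/laminin in N2 differentiation medium, exposed 120 h with half-medium refresh at day 3. Viability by alamar blue resazurin fluorescence; 7 concentrations, DMSO max 0.1%.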

[16] = VALA_MIGHUV2_CellCount: Viability Assessment in the VALA Sciences human Umbilical Vein Endothelial Cell Migration (MIGHUV) Assay, Area of Scratch Wound after Recovery (AID 2284314)
In short: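 Scratch-wounded HUVEC monolayers received test chemical within 30 min, 6-point concentration response in triplicate, 0.1 % DMSO vehicle. After 24 h wound recovery, fixed cells were Hoechst-stained and nuclei imaged; loss of signal versus DMSO indicates reduced viability.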

[17] = VALA_MIGHUV2_WoundArea: VALA Sciences human Umbilical Vein Endothelial Cell Migration (MIGHUV) Assay, Area of Scratch Wound after Recovery (AID 2284316)
In short: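 HUVEC seeded at 9000 cells/well, scratched after 24 h; test chemical added within 30 min, 6-point concentration response in triplicate (0.1% DMSO vehicle). After 24 h wound recovery, cells fixed and Hoechst-stained nuclei in wound area imaged; Cytochalasin D reference control.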

[18] = VALA_MIGHUV2_Bcatenin: VALA Sciences human Umbilical Vein Endothelial Cell Migration (MIGHUV) Assay, Nuclear Translocation of beta-Catenin after Recovery (AID 2284315)
In short: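 HUVEC (4000 cells/well) scratch-wounded, dosed within 30 min over 6 concentrations in triplicate, recovered 24 h. After fixation, Hoechst and anti-beta-catenin immunofluorescence imaged for nuclear CTNB. Gain of signal versus 0.1% DMSO.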

[19] = VALA_TUBIPS_Antagonist_TubuleLength: VALA Sciences human iPS-derived Endothelial Tubule Formation (TUBIPS) Antagonist Assay (AID 2284313)
In short: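 Cells grown 3 days with 10 ng/ml VEGF, then exposed to compounds in VEGF medium for another 3 days. After fixation, nuclear stain and CD31 immunofluorescence imaging gave mean total tubule length against 0.1% DMSO; suramin (100 uM) inhibition control.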

Measured: AC50

CCCCCCCCCCCCCCCCOS(=O)(=O)O
active: IYD (gene 389434) 32.7 µM

NC(=O)NN=Cc1ccc([N+](=O)[O-])o1
active: IYD (gene 389434) 74.4 µM

Cn1cc[nH]c1=S
not listed: IYD (gene 389434) | [18] | [19]
inactive: all other assays above

CCCCCCCCCC
inactive: [16] | [18] | [17]

OCCNCCO
inactive: [12] | [13]

CCCC(CCC)C(=O)O
inactive: [1] | [4] | [8] | [13] | [14] | [19]
active: [3] 1330 µM | [5] 2200 µM | [6] 2180 µM | [7] 999 µM | [10] 1400 µM | [11] 2210 µM | [15] 1030 µM

Nc1ccn([C@@H]2O[C@H](CO)[C@@H](O)[C@@H]2O)c(=O)n1
active: [5] 0.0137 µM | [9] 0.237 µM | [10] 0.0802 µM | [11] 0.743 µM
inactive: [1] | [2] | [3] | [4] | [6] | [8] | [15]

CCN(CC)C(=S)SSC(=S)N(CC)CC
inactive: [14] | [17]
